Data reported in PubChem BioAssay (Tox21).
Records with an inconclusive call do not appear. Where a call stands in place of a potency, no number is given. Active and inactive are the calls of the source. Calls follow the shape of the dose curve; as a rule, active = well fitted cell-killing curve with a large enough effect in the repeat runs; inconclusive = weak or mixed curves, or effect the other way; inactive = flat fitted curve, though single readings scatter.

assay: qHTS assay to identify small molecule agonists of the TGF-beta/Smad signaling pathway - cell viability counter screen (AID 1346829); conditions: SBE-bla HEK293T viability, CellTiter-Glo luminescence, 5 h; series mostly up to 76.8 µM; also: nearly all actives have a fitted effect of over 45% in size
Source text: National Center for Advancing Translational Sciences [NCATS]
NIH Chemical Genomics Center [NCGC]
U.S. Environmental Protection Agency [EPA]
National Institutes of Environmental Health Sciences [NIEHS]
National Toxicology Program [NTP]
U.S. Food and Drug Administration [FDA]
Transforming growth factor beta (TGF-beta) superfamily consists of a large number of structurally related dimeric proteins that act as hormones or local mediators in regulating a wide range of biological functions. This superfamily includes TGF-betas themselves, the bone morphogenetic proteins (BMPs) and the activins. These ligands induce oligomerization of serine/threonine receptor kinases and phosphorylate the cytoplasmic signaling molecules of Smad protein family. CellSensor SBE-bla HEK 293T cell line (Life Technologies, Carlsbad, CA), responsive to TGF-beta was used to screen Tox21 10K compound library for identification of agonists/antagonists of the Smad signaling pathway. This cell line contains a beta-lactamase reporter gene under control of the Smad binding element (SBE) stably integrated into HEK 293T cells. Also cytotoxicity of the compounds was tested in parallel by measuring the cell viability using CellTiter-Glo assay system in the same wells.
Tox21 Assay Protocol Summary:
SBE-bla HEK 293T cells were dispensed at 4,000/well in 6 uL of assay medium into black wall/clear-bottom 1536-well plates using a Multidrop Combi (ThermoFisher Scientific, Waltham, MA) dispenser. After the assay plates were incubated at 37 C and 5% CO2 for an overnight, 23 nL of compounds dissolved in DMSO, positive controls or DMSO only was transferred to the assay plate by a Pintool station (Kalypsys, San Diego, CA). The assay plates were incubated at 37 C and 5% CO2 for 5 hr. One uL of LiveBLAzer B/G FRET substrate (Life Technologies) was added using a Flying Reagent Dispenser (FRD, Aurora Discovery, San Diego, CA) and the plates were incubated at room temperature for 2 hr. Fluorescence intensity (405 nm excitation, 460 nm and 530 nm emissions) was measured using an Envision plate reader (PerkinElmer, Shelton, CT). For cytotoxicity read, 4 uL of CellTiter-Glo reagent (Promega Corporation, Madison, WI) was added to each well of the assay plates using FRD. After 30min incubation at room temperature, the luminescence intensity was measured using ViewLux plate reader (PerkinElmer).
Potency is read from the fitted curve at half-maximal effect.

| SMILES | Potency |
| --- | --- |
| Cc1c(OCC(F)(F)F)ccnc1CS(=O)c1nc2ccccc2[nH]1 (stereo not given) | inactive |
| c1ccc2cc(Nc3ccc(Nc4ccc5ccccc5c4)cc3)ccc2c1 | inactive |
| CC(=O)CC/C=C(\C)CCC=C(C)C | inactive |
| CC(CCC(=O)O)(c1ccc(O)cc1)c1ccc(O)cc1 | inactive |
| CCC(C)(O)CCCC(C)C (stereo not given) | inactive |
| c1ccc2c(c1)c1cccc3ccc4cccc2c4c31 | inactive |
| CC(=O)c1ccccn1 | inactive |
| Cc1cccc([N+](=O)[O-])c1C | inactive |
| Cc1ncc[nH]1 | inactive |
| Nc1ncnc2nc[nH]c12 | inactive |
| Nc1ccc(S(=O)(=O)Nc2cnc3ccccc3n2)cc1 | inactive |
| CN(C)C(=N)N=C(N)N | inactive |
| c1ccc2sc(SSN3CCOCC3)nc2c1 | inactive |
| COC(=O)Nc1nc2ccc(S(=O)c3ccccc3)cc2[nH]1 (stereo not given) | inactive |
| CC(=O)Oc1ccccc1C(=O)Nc1ncc([N+](=O)[O-])s1 | 11.2 µM (active) |
| C=C(C)C1CC=C(C)CC1 (stereo not given) | inactive |
| OC[C@H]1O[C@@H]2O[C@H]3[C@H](O)[C@@H](O)[C@@H](O[C@H]4[C@H](O)[C@@H](O)[C@@H](O[C@H]5[C@H](O)[C@@H](O)[C@@H](O[C@H]6[C@H](O)[C@@H](O)[C@@H](O[C@H]7[C@H](O)[C@@H](O)[C@@H](O[C@H]8[C@H](O)[C@@H](O)[C@@H](O[C@H]1[C@H](O)[C@H]2O)O[C@@H]8CO)O[C@@H]7CO)O[C@@H]6CO)O[C@@H]5CO)O[C@@H]4CO)O[C@@H]3CO | inactive |
| O=C(c1ccc(OCCN2CCCCC2)cc1)c1c(-c2ccc(O)cc2)sc2cc(O)ccc12 | inactive |
| COC(=O)CCC(=O)OC | inactive |
| O=c1oc(=O)c2cc3c(=O)oc(=O)c3cc12 | inactive |

| SMILES | Potency |
| --- | --- |
| Cc1c(C(N)=O)cc([N+](=O)[O-])cc1[N+](=O)[O-] | inactive |
| OC1CCCCCCCCCCC1 | inactive |
| CC(C(=O)O)c1cccc(C(=O)c2ccccc2)c1 (stereo not given) | inactive |
| Cc1ccc2c(n1)Oc1ccc(C(C)C(=O)OCC(=O)N(C)C)cc1C2 (stereo not given) | inactive |
| c1cc(N(CC2CO2)CC2CO2)ccc1OCC1CO1 (stereo not given) | inactive |
| COc1ccc(OC)c(C(O)CNC(=O)CN)c1 (stereo not given) | inactive |
| CCC(C)c1ccccc1O (stereo not given) | inactive |
| COc1ccc(C(=O)CC(=O)c2ccc(C(C)(C)C)cc2)cc1 | inactive |
| C[C@]12CCC(=O)C=C1CC[C@@H]1[C@@H]2C(=O)C[C@@]2(C)[C@H]1CC[C@]2(O)C(=O)CO | inactive |
| CC(C)OB(OC(C)C)OC(C)C | inactive |
| CC(=O)O[C@]1(C(C)=O)CC[C@H]2[C@@H]3C=C(Cl)C4=CC(=O)[C@@H]5C[C@@H]5[C@]4(C)[C@H]3CC[C@@]21C | inactive |
| COc1cc([C@@H]2c3cc4c(cc3[C@H](O)[C@H]3COC(=O)[C@H]23)OCO4)cc(OC)c1OC | inactive |
| O=C1c2cccc(O)c2C(=O)c2c(O)cccc21 | inactive |
| COC(C)COC(C)COC(C)CO (stereo not given) | inactive |
| O=C(O)c1ccccc1Nc1cccc(C(F)(F)F)c1 | inactive |
| c1ccc(Nc2ccccc2)cc1 | inactive |
| Cc1cccc(C(=O)O)c1 | inactive |
| c1ccc2c(c1)Oc1ccccc1S2 | inactive |
| CC(C)=CCCC(C)CCO (stereo not given) | inactive |
| CN(C)CCN(Cc1cccs1)c1ccccn1 | inactive |
